Test results published in PubChem BioAssay.
Values joined by “and” are separate entries in the source; they are usually repeats but may differ in a detail not shown here. Identical values can stand only once. Active and inactive are the calls of the source.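 How the source made its calls, unless noted: active means thallium flux through the channel raised or lowered by more than 3 SD from vehicle-only wells, actives on both sides; inactive means the rest.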

Experiments:
[1] = biological target: NAD(+) hydrolase SARM1 (Homo sapiens) (UniProt Q6SZW1); assay: blocking NAD cleavage by SARM1 SAM-TIR – cell lysate, NAD-Glo luminescence (AID 1508614;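 active means compound whose remaining NAD level is above about 45 nM, limit read from the data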); settings: SAM-TIR HEK293T lysate NADase, at 1 µM, stronger effect = higher value
NAD(+) hydrolase SARM1 (Homo sapiens), sequence (Q6SZW1 whole entry, looked up, the tested form may be a part): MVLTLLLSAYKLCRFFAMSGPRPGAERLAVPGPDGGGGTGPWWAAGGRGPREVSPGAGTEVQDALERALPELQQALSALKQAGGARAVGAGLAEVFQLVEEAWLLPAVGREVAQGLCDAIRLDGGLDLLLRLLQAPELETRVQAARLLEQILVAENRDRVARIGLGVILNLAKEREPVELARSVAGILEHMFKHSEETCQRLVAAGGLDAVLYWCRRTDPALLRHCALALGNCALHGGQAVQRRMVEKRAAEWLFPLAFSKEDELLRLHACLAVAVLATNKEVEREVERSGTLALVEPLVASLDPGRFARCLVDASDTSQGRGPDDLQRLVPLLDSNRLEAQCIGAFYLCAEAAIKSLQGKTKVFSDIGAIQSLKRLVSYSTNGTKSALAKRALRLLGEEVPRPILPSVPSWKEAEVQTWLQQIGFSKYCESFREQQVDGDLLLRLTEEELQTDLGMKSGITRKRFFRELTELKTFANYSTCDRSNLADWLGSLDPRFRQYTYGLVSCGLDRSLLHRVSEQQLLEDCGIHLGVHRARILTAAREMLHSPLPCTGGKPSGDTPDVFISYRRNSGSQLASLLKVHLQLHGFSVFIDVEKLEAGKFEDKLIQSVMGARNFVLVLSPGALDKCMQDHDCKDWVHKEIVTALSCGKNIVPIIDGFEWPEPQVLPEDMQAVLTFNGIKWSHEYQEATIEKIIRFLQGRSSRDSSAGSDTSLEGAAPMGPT

[2] = biological target: Mitogen-activated protein kinase 7 (Homo sapiens) (UniProt Q13164); assay: Gal4-ERK5 driven luciferase induction – cell-based, HTS, primary screen (AID 1508626;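 active means luciferase signal above three times the same-plate solvent-only control wells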;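 further: luciferase driven by Gal4-ERK5 fusion binding five Gal4 sites before minimal TATA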); settings: HeLa Gal4-ERK5 transactivation, 18 h, at 5 µM, stronger effect = higher value
Mitogen-activated protein kinase 7 (Homo sapiens), sequence (Q13164 whole entry, looked up, the tested form may be a part): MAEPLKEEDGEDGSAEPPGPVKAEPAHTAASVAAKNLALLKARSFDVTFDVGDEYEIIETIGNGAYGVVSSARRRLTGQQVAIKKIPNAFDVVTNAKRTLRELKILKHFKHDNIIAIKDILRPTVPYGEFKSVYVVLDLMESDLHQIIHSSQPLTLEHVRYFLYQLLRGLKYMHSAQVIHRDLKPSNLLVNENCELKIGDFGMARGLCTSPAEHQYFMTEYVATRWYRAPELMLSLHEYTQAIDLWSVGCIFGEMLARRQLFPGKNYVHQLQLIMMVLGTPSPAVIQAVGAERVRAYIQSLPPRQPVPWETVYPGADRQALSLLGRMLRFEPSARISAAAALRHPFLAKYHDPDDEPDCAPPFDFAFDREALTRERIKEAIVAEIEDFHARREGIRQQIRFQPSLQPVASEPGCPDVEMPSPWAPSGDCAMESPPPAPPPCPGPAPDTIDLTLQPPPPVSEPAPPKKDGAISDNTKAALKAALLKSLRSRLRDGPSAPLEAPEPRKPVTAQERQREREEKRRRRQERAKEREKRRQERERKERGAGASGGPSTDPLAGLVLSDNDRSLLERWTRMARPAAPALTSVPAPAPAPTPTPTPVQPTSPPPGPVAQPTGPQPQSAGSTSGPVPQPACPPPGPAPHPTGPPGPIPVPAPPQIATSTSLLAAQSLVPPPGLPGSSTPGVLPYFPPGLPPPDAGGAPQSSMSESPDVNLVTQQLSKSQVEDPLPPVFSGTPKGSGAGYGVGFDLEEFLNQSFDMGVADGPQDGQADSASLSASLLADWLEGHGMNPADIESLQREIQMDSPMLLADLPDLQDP

[3] = galactose survival enhancers in mitochondrial complex I cybrids – cell-based, galactose medium, ATP luminescence, primary screen (AID 1645843;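 active means z-score of at least 1.8 in each of two replicates, scored against plate mean and spread of sample wells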;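 further: positive z means more ATP and so rescue of galactose-driven cybrid death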); settings: complex I mutant cybrid cells, 72 h, stronger effect = higher value
F380Y = assay: BK channel mutant inhibitors and activators – cell-based, U2OS BacMam, thallium flux, beta subunits, selectivity assay, profiling panel (AID 1259406); settings: U2OS BacMam BK variants, at 30 µM;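 further: initial slope of Thallos dye fluorescence rise after thallium is added; log ratio against the mean of 0.3% DMSO vehicle wells on the same plate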
F380Y/beta1 = assay: as above; settings: U2OS BacMam BK variants, at 30 µM
[4] = growth inhibition, single agent or in combination, cell-based, chromothripsis tumors, cisplatin or BGB combos (AID 1671449; in the data active means inhibition above about 80%;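 further: cells exposed for 96 hours; 0% = vehicle DMSO and 100% = killing by high DMSO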); settings: LFS_MB_P medulloblastoma cells
[5] = growth inhibition, single agent and combos, cell-based, chromothripsis tumors, cisplatin or BGB combos (AID 1671450; in the data active means inhibition above about 80%;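 further: cells exposed to compound for four days; 0% = vehicle DMSO and 100% = cell killing by high DMSO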); settings: HDN33 neuroblastoma cells, stronger effect = higher value
[6] = growth inhibition, single agents and combos, ICB984, cell-based, cisplatin or BGB combos, synergistic combos for chromothripsis tumors (AID 1671451; call rule not given here;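 further: cells exposed for 96 hours before readout; 0% = vehicle DMSO and 100% = killing by high DMSO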); settings: ICB984 medulloblastoma cells, drug combinations, stronger effect = higher value
[7] = growth inhibition, single agents and combos, LFS_MB_1R, cell-based, cisplatin or BGB combos, synergistic combos for chromothripsis tumors (AID 1671452; in the data active means inhibition above about 80%;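 further: cells exposed for 96 hours before readout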); settings: LFS_MB_1R medulloblastoma cells, stronger effect = higher value
[8] = growth inhibition, single agents and combos, HTB85, cell-based, BGB or cisplatin IC20 combos, synergistic combos for chromothripsis tumors (AID 1671453; in the data active means inhibition above about 80%;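 further: cells exposed for 96 hours before readout; 0% = vehicle DMSO and 100% = high DMSO killing control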); settings: HTB85 osteosarcoma cells, drug combinations, stronger effect = higher value
[9] = growth inhibition, single agents and combos, CRL2098, cell-based, BGB or cisplatin IC20 combos, synergistic combos for chromothripsis tumors (AID 1671454; in the data active means inhibition above about 80%;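 further: cells exposed for 96 h before readout; 0% = vehicle DMSO and 100% = killing by high DMSO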); settings: CRL2098 osteosarcoma cells, drug combinations, stronger effect = higher value
[10] = growth inhibition, single agents and combos, HD-MB03, cell-based, BGB or cisplatin IC20 combos, synergistic combos for chromothripsis tumors (AID 1671455; in the data active means inhibition above about 83%;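 further: 0% = vehicle DMSO and 100% = high DMSO as cytotoxic control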); settings: HD-MB03 medulloblastoma cells, stronger effect = higher value
[11] = growth inhibition, single agents and combos, UWB1.289, cell-based, BGB or cisplatin combos, synergistic combos for chromothripsis tumors (AID 1671456; in the data active means inhibition above about 80%;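 further: cells exposed to compound for four days; 0% = vehicle DMSO and 100% = killing by high DMSO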); settings: UWB1.289 ovarian carcinoma cells, stronger effect = higher value
[12] = growth inhibition, single agents and combos, LFS_MB_2R, cell-based, cisplatin combos, synergistic combos for chromothripsis tumors (AID 1671457; in the data active means inhibition above about 80%;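 further: cells exposed to compound for four days before readout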); settings: LFS_MB_2R medulloblastoma cells, stronger effect = higher value
[13] = growth inhibition, MDA-MB-436, cell-based, BGB or cisplatin combos, synergistic combos for chromothripsis tumors (AID 1671458; call rule not given here;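 further: cells exposed for 96 hours; 0% = vehicle DMSO and 100% = killing by high DMSO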); settings: MDA-MB-436 breast carcinoma growth inhibition, drug combinations, stronger effect = higher value
[14] = UWB1.289_BRCA1 ovarian cancer growth, cell-based, BGB or cisplatin combinations (AID 1671459; in the data active means inhibition above about 80%); settings: UWB1.289 BRCA1 ovarian carcinoma, drug combinations, stronger effect = higher value
[15] = drug combination toxicity in non-malignant astrocytes – cell-based, BGB or cisplatin IC20 combos, cytotoxicity control for chromothriptic childhood tumor combination screen (AID 1671460; in the data active means inhibition above about 80%;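 further: cells exposed to compounds for 96 hours before viability readout; 0% = vehicle and 100% = killing control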); settings: Human astrocytes, viability inhibition, drug combinations, at 0.5 µM, stronger effect = higher value
[16] = BT084 cell growth, single and combined drugs, ICGC_MB145, cisplatin and BGB IC40 combos (AID 1671461; in the data active means inhibition above about 80%;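 further: cells exposed to drugs for 96 hours; 0% = vehicle DMSO and 100% = high DMSO full killing control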); settings: BT084 medulloblastoma cells, drug combinations, stronger effect = higher value
[17] = RCMB18 cell growth, single agent and combined, cisplatin and BGB IC40 combos (AID 1671462; in the data active means inhibition above about 80%;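 further: cells exposed to compound for four days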); settings: RCMB18 medulloblastoma cells, stronger effect = higher value
[18] = CRL1545 cell growth, single agent and combined, cisplatin and BGB IC20 combos (AID 1671464; in the data active means inhibition above about 80%;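 further: cells exposed to compound for 96 hours before readout; 0% = vehicle DMSO and 100% = high DMSO killing control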); settings: CRL1545 osteosarcoma cells, stronger effect = higher value
[19] = measured here: combination with BGB IC40, at 0.05 µM
[20] = measured here: with BGB IC20 combination, at 0.5 µM
[21] = measured here: with cisplatin IC20 combination, at 0.5 µM
[22] = measured here: combination with cisplatin, at 0.5 µM
[23] = measured here: combination with cisplatin, at 5 µM

CCc1oc2ccccc2c1C(=O)c1cc(Br)c(O)c(Br)c1
remaining NAD [1]: 10 nM (inactive)
luciferase signal [2]: 52 AU (inactive)
z-score [3]: -1.42 (inactive)
log fold change Tl+ flux (F380Y): 0.395 (active)
log fold change Tl+ flux (F380Y/beta1): 0.958 (active)

CCc1nn(CCCN2CCN(c3cccc(Cl)c3)CC2)c(=O)n1CCOc1ccccc1
remaining NAD [1]: 10 nM (inactive)
z-score [3]: -1.88 (inactive) and -0.63 (inactive) and -2.48 (inactive)
log fold change Tl+ flux (F380Y): -0.403 (active)
log fold change Tl+ flux (F380Y/beta1): -0.178 (active)

C#C[C@]1(O)CC[C@H]2[C@@H]3[C@H](C)CC4=C(CCC(=O)C4)[C@H]3CC[C@@]21C
remaining NAD [1]: 10 nM (inactive)
z-score [3]: -0.015 (inactive)
log fold change Tl+ flux (F380Y): 0.0382 (inactive)
log fold change Tl+ flux (F380Y/beta1): 0.123 (active)

CC[N+](C)(CC)CCOC(=O)C(O)(c1ccccc1)C1CCCCC1 (stereo not given)
remaining NAD [1]: 10 nM (inactive)
z-score [3]: 0.47 (inactive)
log fold change Tl+ flux (F380Y): -0.192 (active)
log fold change Tl+ flux (F380Y/beta1): -0.0336 (inactive)

COc1ccccc1OCC(O)CN1CCN(CC(=O)Nc2c(C)cccc2C)CC1 (stereo not given)
remaining NAD [1]: 10 nM (inactive)
luciferase signal [2]: 56 AU (inactive)
z-score [3]: -0.345 (inactive) and -0.115 (inactive) and 0.005 (inactive)
log fold change Tl+ flux (F380Y): 0.091 (inactive)
log fold change Tl+ flux (F380Y/beta1): 0.0232 (inactive)

CC(C)(C(=O)c1cccnc1)c1cccnc1
remaining NAD [1]: 100 nM (active)
z-score [3]: 0.18 (inactive)
log fold change Tl+ flux (F380Y): -0.0599 (inactive)
log fold change Tl+ flux (F380Y/beta1): 0.0309 (inactive)

CC(C)(C)NC(=O)[C@H]1CC[C@H]2[C@@H]3CC[C@H]4NC(=O)C=C[C@]4(C)[C@H]3CC[C@]12C
remaining NAD [1]: 10 nM (inactive)
z-score [3]: 0.465 (inactive)
log fold change Tl+ flux (F380Y): 0.0287 (inactive)
log fold change Tl+ flux (F380Y/beta1): 0.0111 (inactive)

C[C@H](NC(CCc1ccccc1)C(=O)O)C(=O)N1CCC[C@H]1C(=O)O (stereo not given in full)
remaining NAD [1]: 10 nM (inactive)
z-score [3]: 0.7 (inactive) and 0.605 (inactive)
log fold change Tl+ flux (F380Y): 0.0291 (inactive)
log fold change Tl+ flux (F380Y/beta1): 0.00867 (inactive)

CC(C)(C#N)c1cc(Cn2cncn2)cc(C(C)(C)C#N)c1
remaining NAD [1]: 10 nM (inactive)
z-score [3]: 0.695 (inactive) and 0.735 (inactive)
log fold change Tl+ flux (F380Y): 0.0287 (inactive)
log fold change Tl+ flux (F380Y/beta1): 0.000378 (inactive)

CC(=O)Oc1ccccc1C(=O)Nc1ncc([N+](=O)[O-])s1
remaining NAD [1]: 10 nM (inactive)
z-score [3]: -1.79 (inactive)
log fold change Tl+ flux (F380Y): -0.199 (active)
log fold change Tl+ flux (F380Y/beta1): 0.0346 (inactive)

CC(N)C12CC3CC(CC(C3)C1)C2 (stereo not given)
remaining NAD [1]: 10 nM (inactive)
luciferase signal [2]: 48 AU (inactive)
z-score [3]: 1.03 (inactive) and -0.17 (inactive) and -0.24 (inactive)
inhibition ([4]; at 0.5 µM, stronger effect = higher value): 6% (inactive)
inhibition ([4]; measured here: combination with BGB IC20, at 0.005 µM): -16.1%
inhibition ([4]; measured here: combination with BGB IC40, at 0.005 µM): -38.1%
inhibition [4, 19]: -30.6%
inhibition ([4]; measured here: combination with cisplatin, at 0.5 µM, stronger effect = higher value): 9.24%
inhibition ([4]; measured here: combination with cisplatin, at 5 µM, stronger effect = higher value): -22.9%
inhibition ([5]; BGB combo, at 5 µM): -28.3%
inhibition ([5]; at 0.5 µM): -32.5% (inactive)
inhibition ([5]; cisplatin combo, at 5 µM): -20.2%
inhibition [5, 20]: -33.5%
inhibition [5, 21]: -23.6%
inhibition ([5]; single agent, at 5 µM): -36.9%
inhibition ([6]; BGB IC20 combo, at 0.005 µM): -4.5%
inhibition ([6]; BGB IC40 combo, at 0.005 µM): -19.4%
inhibition ([6]; BGB IC40 combo, at 0.05 µM): -14.2%
inhibition ([6]; at 0.5 µM): -43.5% (inactive)
inhibition ([6]; cisplatin combo, at 0.05 µM): -17.4%
inhibition ([6]; cisplatin combo, at 0.5 µM): -54.1%
inhibition ([6]; cisplatin combo, at 5 µM): -42.4%
inhibition ([6]; measured here: 5 uM single agent, at 5 µM): 12.3%
inhibition ([7]; at 0.5 µM): -32.9% (inactive)
inhibition [7, 19]: -22.2%
inhibition [7, 22]: -47.8%
inhibition [7, 23]: -25.5%
inhibition ([8]; at 0.5 µM): -15.6% (inactive)
inhibition ([8]; measured here: with BGB IC20, at 0.5 µM): -39.8%
inhibition ([8]; measured here: with BGB IC20, at 5 µM): -20.6%
inhibition ([8]; measured here: with cisplatin IC20, at 0.5 µM): -6.13%
inhibition ([8]; measured here: with cisplatin IC20, at 5 µM): -66.2%
inhibition ([8]; single agent, at 5 µM): -17.9%
inhibition ([9]; at 0.5 µM): -53.4% (inactive)
inhibition ([9]; measured here: combination with BGB at IC20, at 0.5 µM): -8.22%
inhibition ([9]; measured here: combination with cisplatin at IC20, at 0.5 µM): -77.6%
inhibition ([10]; at 0.5 µM): -18.7% (inactive)
inhibition ([10]; measured here: combo with BGB at IC20, at 0.5 µM): -21.4%
inhibition ([10]; measured here: combo with cisplatin at IC20, at 0.5 µM): -22.1%
inhibition ([11]; at 0.5 µM): -6.71% (inactive)
inhibition ([11]; measured here: inhibition with BGB combination, at 0.05 µM): -27.7%
inhibition ([11]; measured here: inhibition with cisplatin combination, at 0.05 µM): -16.3%
inhibition ([12]; at 0.5 µM): -18.8% (inactive)
inhibition [12, 22]: -16.8%
inhibition [12, 23]: -59.2%
inhibition ([13]; at 0.5 µM): -35.4% (inactive)
inhibition ([13]; measured here: BGB combination, at 0.5 µM): -21.6%
inhibition ([13]; measured here: BGB combination, at 5 µM): -29.1%
inhibition ([13]; measured here: cisplatin combination, at 0.5 µM): -60.5%
inhibition ([13]; measured here: cisplatin combination, at 5 µM): -34.4%
inhibition ([14]; BGB combination, concentration series, at 5 µM): -31.1%
inhibition ([14]; at 0.5 µM): -16.9% (inactive)
inhibition ([14]; cisplatin combination, concentration series, at 5 µM): 2.74%
inhibition [15]: -10.5% (inactive)
inhibition ([15]; measured here: combo with BGB IC20): -8.28%
inhibition ([15]; measured here: combo with cisplatin IC20): -5.35%
inhibition ([16]; at 0.5 µM): -35.2% (inactive)
inhibition ([16]; cisplatin combination, at 0.5 µM): -18.2%
inhibition ([16]; cisplatin combination, at 5 µM): -3.55%
inhibition ([16]; measured here: BGB IC40 combination 0.05 uM, at 0.05 µM): 9.42%
inhibition ([16]; single agent, at 5 µM): -34.6%
inhibition ([17]; at 0.5 µM): -21.2% (inactive)
inhibition ([17]; cisplatin combo, at 5 µM): -32.4%
inhibition ([17]; measured here: BGB IC40 combination, at 0.05 µM): -22.9%
inhibition [17, 22]: -18.2%
inhibition ([17]; single agent, at 5 µM): -26.9%
inhibition ([18]; at 0.5 µM): -36.2% (inactive)
inhibition [18, 20]: -19.2%
inhibition [18, 21]: -48%
inhibition ([18]; single agent, at 0.05 µM): -83.2%
inhibition ([18]; single agent, at 5 µM): 0.3%
log fold change Tl+ flux (F380Y): 0.00103 (inactive)
log fold change Tl+ flux (F380Y/beta1): 0.0203 (inactive)

CCCc1nc(C)c2c(=O)[nH]c(-c3cc(S(=O)(=O)N4CCN(CC)CC4)ccc3OCC)nn12
remaining NAD [1]: 18 nM (inactive)
luciferase signal [2]: 60 AU (inactive)
z-score [3]: 0.68 (inactive) and 0.485 (inactive)
log fold change Tl+ flux (F380Y): -0.00852 (inactive)
log fold change Tl+ flux (F380Y/beta1): 0.00246 (inactive)
